An excerpt weighted towards active compounds, which were near 28% of everything screened.
CYP2C9 act = human CYP2C9 activators, primary screen, biochemical, luminescence; Cytochrome P450 2C9 (Homo sapiens), P11712; recombinant CYP2C9, luciferin-H conversion; active compounds read high; factor 1 = untreated enzyme, 0 = blocked; activation factor at 5 µM; hit rate 1.4% among 96,000;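 active = activation factor of 2 or more for CYP2C9 at a 5 µM dose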
Target sequence (P11712 whole entry, looked up): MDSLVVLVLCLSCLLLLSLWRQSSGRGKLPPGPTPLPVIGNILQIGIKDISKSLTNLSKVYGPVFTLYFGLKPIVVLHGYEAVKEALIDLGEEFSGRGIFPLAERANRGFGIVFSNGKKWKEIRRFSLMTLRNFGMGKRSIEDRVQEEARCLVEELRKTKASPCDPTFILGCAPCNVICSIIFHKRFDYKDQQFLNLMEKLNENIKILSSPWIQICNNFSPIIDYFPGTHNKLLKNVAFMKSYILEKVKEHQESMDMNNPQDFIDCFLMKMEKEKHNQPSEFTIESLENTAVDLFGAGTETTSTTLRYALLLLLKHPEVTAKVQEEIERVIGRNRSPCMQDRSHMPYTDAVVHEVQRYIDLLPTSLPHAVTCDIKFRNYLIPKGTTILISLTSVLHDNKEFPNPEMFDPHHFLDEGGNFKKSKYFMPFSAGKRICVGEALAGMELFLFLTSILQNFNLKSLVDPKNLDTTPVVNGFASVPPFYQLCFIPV
CYP2C9 inhib = blockers of cytochrome P450 2C9 activity – biochemical, luminescence, ADME assay, primary screen; P11712; CYP2C9 Supersomes, luciferin-H conversion; inhibition, % at 5 µM; hit rate 20% among 96,000; AID 777, 2007;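 active = blocking of liver enzyme CYP2C9 beyond about 50% at 5 µM, limit read from the data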
CD11b adhes inh = inhibitors of CD11b/CD18 adhesion to fibrinogen, primary screen, K562 cells, luminescence; Integrin beta-2 (Homo sapiens) + Integrin alpha-M (Homo sapiens), P05107+P11215; ATPlite luminescence; Mn2+ added to activate the integrin; inhibition, % at 10 µM; hit rate 0.54% among 93,000;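 active = primary inhibition of 50% or more at 10 µM, then 40% or more on retest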
CYP2C19 inhib = blockers of cytochrome P450 2C19 activity – biochemical, luminescence, ADME assay, primary screen. CYP2C19 Supersomes, luciferin-H EGE luminescence, 30 min. hit rate 21% among 96,000. inhibition, % at 5 µM. AID 778, 2007. P33261;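 active = CYP2C19 inhibition above a set limit at 5 µM in the primary screen, cut at about 50% in these data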
CYP2C19 act = human CYP2C19 activators, primary screen, biochemical, luminescence | Cytochrome P450 2C19 (Homo sapiens), P33261 | activation factor at 5 µM | AID 1025, 2008 | recombinant CYP2C19, luciferin-H EGE luminescence; active compounds read high; 0 = fully inhibited enzyme, 1 = untreated enzyme | 96,000 tested, under 10 active;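 active = activation factor of at least 2 at 5 µM in the primary screen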
CD11b adhes enh = enhancers of CD11b/CD18 adhesion to fibrinogen, primary screen, K562 cells, luminescence. hit rate 0.07% among 93,000. Integrin beta-2 (Homo sapiens) + Integrin alpha-M (Homo sapiens), P05107+P11215. AID 1499, 2009. activation, % at 10 µM. ATPlite luminescence;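 active = 10 µM primary screen giving 50% or more activity, confirmed by 40% or more on retest at that dose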
Each line names hits and unclear results; the compound was inactive in the other large screens.

CC(C)OC(=O)CSc1nnc(-c2ccccn2)n1C	none
COc1ccc(-n2c(SCC(=O)NNC(=O)c3ccccc3C)nnc2-c2ccncc2)cc1	none (no result: CD11b adhes inh, CD11b adhes enh)
Cc1ccccc1OCc1nnc(SCC(=O)Nc2ccc(N3CCOCC3)c(Cl)c2)n1C	CYP2C19 inhib 58
Clc1cccc(-c2nc(-c3ccccn3)no2)c1	CYP2C19 inhib 51.4
COc1ccc(-c2noc(CCCC(=O)NCCc3ccccc3)n2)cc1OC	none (no result: CD11b adhes inh, CD11b adhes enh)
Cc1ccc(-c2nc(C3CCCN(S(=O)(=O)c4ccc(C)cc4)C3)no2)cc1 (stereo not drawn)	CYP2C9 inhib 57.0, CYP2C19 inhib 57.8
Cc1ccc(C(=O)NCc2ccco2)cc1S(=O)(=O)N1CCOCC1	none (no result: CD11b adhes inh, CD11b adhes enh)
CCOCCCNC(=O)CC1Oc2ccc(C)cc2NC1=O (stereo not drawn)	none
CCCCN(CCCC)c1ccc(C(=O)c2ccccc2C(=O)O)c(O)c1	CYP2C9 inhib 64 (no result: CD11b adhes inh, CD11b adhes enh)
CCCCNC1C(CC)C(CCC)C(C#N)(C#N)C1(C#N)C#N (stereo not drawn)	none
CC(=O)n1nc(-c2ccco2)nc1SCc1ccccc1	CYP2C19 inhib 66
COc1ccc(-c2nnn(CC(=O)N(Cc3ccccc3Cl)C(C(=O)NCC3CCCO3)c3ccco3)n2)cc1 (stereo not drawn)	none (no result: CD11b adhes inh, CD11b adhes enh)
Cc1ccc(CNC(=O)c2cn(C3CCCCC3)c(=O)c3c2c2ccccc2n3C)o1	none
COc1ccccc1Cn1nnc2c(=O)[nH]c(C3CCN(C(=O)c4ccc(C)cc4)CC3)nc21	CYP2C9 inhib 65.6 (no result: CD11b adhes inh, CD11b adhes enh)
CCN1C(=Nc2ccc(Cl)cc2)SC/C1=C\C(=O)OC	none
CC1(C)CC(=O)C2=C(C1)N(c1ccccc1)C(N)=C(C#N)C2c1ccsc1 (stereo not drawn)	CYP2C9 inhib 75, CYP2C19 inhib 68
Cc1nc2ccccc2nc1OCC(=O)NCc1ccc2c(c1)OCO2	CYP2C19 inhib 51.1
CCn1c(=O)cc(SCC(=O)Nc2ccc3c(c2)OCCO3)c2ccccc21	CYP2C9 act 2, CYP2C19 inhib 61
O=C(CSc1nc2ccccc2o1)Nc1nc(-c2ccccc2)c(-c2ccccc2)s1	none (no result: CYP2C9 act, CYP2C9 inhib, CYP2C19 inhib, CYP2C19 act)
COc1ccc(NC(=O)NCCCN2CCN(c3cc(C)ccc3C)CC2)cc1	none
O=C(NCCN1CCOCC1)c1csc2c1CCCCC2	none (no result: CD11b adhes inh, CD11b adhes enh)
Cc1ccccc1-c1ccc(Nc2ccc(N3CCOCC3)cc2)nn1	CYP2C9 inhib 58
CCCn1c(SCC(=O)Nc2cc(Cl)ccc2OC)n[nH]c1=O	CYP2C19 inhib 90
Cc1ccc(C(C)C)cc1S(=O)(=O)NCc1cccnc1	CYP2C9 inhib 62, CYP2C19 inhib 78
Cc1ccc(CC2CC(=O)N(CCc3ccc4c(c3)OCO4)C2=O)cc1 (stereo not drawn)	none
O=C(N1CCOCC1)N1CCN(S(=O)(=O)N2CCCCC2)CC1	none
COc1ccc(CCNc2oc(Cc3cccc4ccccc34)nc2C#N)cc1OC	CYP2C9 inhib 57
COc1ccccc1OCCn1c(=O)sc2ccccc21	CYP2C9 inhib 66.0, CYP2C19 inhib 68.2
O=C(OCCCN=C1NS(=O)(=O)c2ccccc21)c1ccccc1F	none
CN(C(=O)c1ccncc1)c1nnc(-c2cccnc2)s1	CYP2C9 inhib 100, CYP2C19 inhib 93
COc1cccc(C(C(=O)NCc2ccco2)N(C(=O)Cn2nnc3ccccc32)C2CC2)c1OC (stereo not drawn)	none
COc1cc2[nH]c(=S)n(NC(=O)CC(C)C)c(=O)c2cc1OC	none
CCOc1ccc(-n2ccnc2SCC(=O)NCc2ccc3c(c2)OCO3)cc1	CYP2C9 inhib 64, CYP2C19 inhib 81
COc1cc(SC)ccc1C(=O)NCc1ccc(C)cc1	CYP2C19 inhib 91 (no result: CD11b adhes inh, CD11b adhes enh)
c1cnc(Oc2ccc(-c3nnco3)cc2)cn1	CYP2C19 inhib 54
Cc1csc(=O)n1CCC(=O)O	none
CCOc1ccc2nc(NC(=O)c3cnccn3)sc2c1	none

High-throughput results (PubChem BioAssay)
